HepG2 tox-1 = counter-screen for TGF-b inhibitors: cytotoxicity in HepG2 cells; HepG2 CAGA-GFP viability, ATP luminescence, 18 h; Potency, µM (titrated, usually from 46.1 µM), most hits filed as cytotoxic; 410,000 tested, 0.76% active
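CellTiter-Glo luminescence gave cytotoxicity after 18 hours at 37 degrees C. The cells were HepG2 CAGA-GFP in 1% FBS DMEM, stimulated with 500 pg/mL TGF-beta after compound addition. %Activity was normalised to no-cell wells (complete cell-killing) and DMSO (no toxicity), and curves were fitted and classified.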
uPA generation = inhibitors of cell surface uPA generation | cell surface uPA generation assay, qHTS | Potency, µM (top dose mostly 38.3 µM), most hits filed as inhibitors | AID 540303 | 330,000 tested, 0.31% active; active = well fitted inhibition curve with a large enough effect; inconclusive = small, poorly fitted or top-dose-only effect; inactive = no such curve, though single readings can be large or run the other way; tested in mouse RAW 264.7 cells; also: nearly all actives have a fitted effect of over 55% in size
ATXN2 expr inh = inhibitors of ATXN2 expression. HEK-293 ATXN2-luciferase reporter, luminescence, 24 h. Potency, µM (series often up to 57 µM), actives largely listed as inhibitors. 360,000 tested, 0.72% active. AID 1745845; also: nearly all actives have a fitted effect of over 55% in size
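ATXN2-luciferase reporter cells (luciferase flanked by upstream and downstream ATXN2 gene portions) were treated 24 h at 37 °C with compounds at up to 57 uM. SteadyGlo luminescence gave expression; GF-AFC fluorescence gave viability.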
S2 tox = reduces viability in counter-screen for ATXN expression inhibitors; S2 cells (HEK-293 line with an ATXN2-luciferase reporter) viability, CellTiter-Fluor protease fluorescence, 24 h; Potency, µM (titrated, usually from 56.7 µM), most hits filed as cytotoxic; 400,000 tested, 0.49% active; AID 651635; also: nearly all actives have a fitted effect of over 40% in size
TGFb inhibitor = blocks TGF-b signaling; HepG2 CAGA-GFP TGF-b/SMAD3 reporter, GFP fluorescence, 18 h; TGF-beta stimulated, 500 pg/mL final; Potency, µM (top dose mostly 46.1 µM), usual class: inhibitors; 410,000 tested, 1.2% active; AID 588855; also: nearly all actives have a fitted effect of over 65% in size
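Inhibition was scored as loss of TGF-beta-induced (500 pg/mL final, 18 hours, 37 degrees C) GFP in HEPG2 cells carrying a CAGA-GFP reporter, in DMEM with 1% FBS. Well GFP was summed per cell; Activity was normalised to unstimulated and stimulated DMSO wells, then concentration-response fitting.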
Giardia kill = Giardia lamblia killing; Giardia lamblia trophozoite viability; activity change, % at 7.66 µM, hits read low; 340,000 tested, 0.15% active; AID 540267; in the data active = activity change below about -80%; inconclusive = between about -30% and that limit;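 also: parasites exposed to compound for two days anaerobically before the ATP read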
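Viability, read as ATP luminescence: trophozoites at 100 cells/well, compound added, 48 hrs anaerobic at 37 deg C, then 15-30 min room-temperature development before reading.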
TGFb CAGA inh = TGF-b pathway inhibition, cherry-pick retest. shares compounds with TGFb inhibitor. HepG2 CAGA-GFP TGF-b reporter, GFP fluorescence, 18 h; cells stimulated with TGF-beta, 500 pg/mL. Potency, µM (doses to about 46.1 µM), usual class: inhibitors. 1,600 tested, 63% active. AID 720534; also: nearly all actives have a fitted effect of over 65% in size
HepG2 tox-2 = counter-screen for TGF-b inhibitors: cytotoxicity in HepG2 cells | shares compounds with TGFb inhibitor | AID 720535 | HepG2 CAGA-GFP viability, ATP luminescence, 18 h; cells stimulated with TGF-beta, 500 pg/mL | Potency, µM (top dose mostly 46.1 µM), usual class: inhibitors | 1,600 tested, 27% active; also: nearly all actives have a fitted effect of over 70% in size
CCL64 TGFb inh = orthogonal confirmation of TGF-b inhibitors in CCL64 cells; AID 720536; Potency, µM (titrated, usually from 46.1 µM), usual class: inhibitors; 1,600 tested, 41% active; CCL64 CAGA-GFP reporter, TGF-b stimulated, GFP fluorescence, 18 h; shares compounds with TGFb inhibitor; also: nearly all actives have a fitted effect of over 65% in size
COP TGFb inh = validation of TGF-b inhibitors in HepG2 COP promoter reporter; shares compounds with TGFb inhibitor; HepG2 COP-GFP TGF-b reporter, GFP fluorescence, 18 h; cells stimulated by added recombinant TGF-beta; Potency, µM (titrated, usually from 46.1 µM), usual class: inhibitors; 1,600 tested, 3% active; also: nearly all actives have a fitted effect of over 70% in size
Hits are given with their value; 0 = inactive; ? = inconclusive; - = no result shown. The list is not random: actives were taken first. Their share in the collection is about 2.6%. Unless noted, calls follow the shape of the dose curve; as a rule, active = well fitted curve in the direction sought with a large enough effect; inconclusive = small, poorly fitted or top-dose-only effect, or another doubt; inactive = no such curve, though single readings can be large; an effect the other way counts as inactive or inconclusive.

SMILES | HepG2 tox-1 | uPA generation | ATXN2 expr inh | S2 tox | TGFb inhibitor | Giardia kill | TGFb CAGA inh | HepG2 tox-2 | CCL64 TGFb inh | COP TGFb inh
Clc1ccc2nc(-c3cccc(Br)c3)c(Cc3ccsc3)n2c1 | 0 | - | 0 | 0 | 10µM | - | ? | ? | ? | 0
COc1ccc(Nc2nc(-c3cccs3)nc3ccccc23)c(OC)c1 | 0 | 0 | 0 | 0 | 0 | 0 | - | - | - | -
Cc1ccc(OCC(=O)N/N=C\c2cn(Cc3ccccc3)c3ccccc23)cc1C | 0 | 0 | 0 | 0 | 11µM | 0 | 5.2µM | 5.2µM | 0 | 0
Cc1ccc(Nc2c(-c3ccncc3)nc3ccc(C)cn23)cc1 | 0 | - | 0 | ? | 0 | - | - | - | - | -
COc1ccc(CNC(=O)C[C@H]2C[C@H](C(=O)N3CCOCC3)[C@@]3(CCC4CCCC4)c4[nH]c5cc(-c6ccco6)ccc5c4CCN3C2=O)cc1OC | 0 | 0 | ? | 0 | 13µM | 0 | 6.5µM | 0 | ? | 0
CCOc1ccccc1NC(=O)c1nc(S(=O)(=O)Cc2ccccc2)ncc1Cl | 6.3µM | 3.2µM | - | 8.9µM | 5µM | 0 | 2.9µM | 5.8µM | 4.6µM | 7.3µM
COCC(=O)Nc1cc(C(=O)N2CCN(c3ccccc3)C(=O)C2)cc2nc(-c3ccccc3)n(C)c12 | - | - | - | 0 | - | - | - | - | - | -
CN(C)CC(C)(O)c1ccc2c(c1)CN(Cc1cccn1-c1ncccn1)CCO2 (stereo not drawn) | - | - | - | 0 | - | - | - | - | - | -
CCN(CC)C(=O)[C@H]1C[C@H](CC(=O)NC/C=C(\C)CCC=C(C)C)C(=O)N2CCc3c([nH]c4cc(-c5ccco5)ccc34)[C@]12C | 0 | ? | ? | ? | 8.9µM | 0 | ? | ? | 13µM | 0
Cc1ccc(CN=C(N)Nc2nc(C)cc(C)n2)cc1 | 0 | 0 | 0 | 0 | 16µM | 0 | 15µM | ? | ? | 0
Cc1cccc(NC2=C/C(=N/S(=O)(=O)c3cccs3)c3ccccc3C2=O)c1 | 0 | 0 | ? | ? | ? | 0 | - | - | - | -
O=C(/C(=C/c1ccc(Cl)cc1)c1nc2ccccc2[nH]1)c1cccs1 | 0 | ? | ? | 3.5µM | 5µM | 0 | 3.3µM | 2.6µM | 4.1µM | 0
Cc1ccc(NC(=S)NCc2ccccc2)cc1S(=O)(=O)N1CCCCC1 | 0 | ? | - | ? | 15.8µM | 0 | 23.1µM | ? | 25.9µM | 0
Cc1ccc(NC(=O)CN2C(=O)COc3ccc(S(=O)(=O)Nc4ccccc4)cc32)c(C)c1 | 0 | - | 0 | ? | ? | - | - | - | - | -
CCOc1ncc(F)c(=O)[nH]1 | - | - | 0 | 0 | - | - | - | - | - | -
Oc1ccc(C[C@H]2CNC(=S)N2CC2CCCN2C[C@H](Cc2ccccc2)N2C[C@H](Cc3ccc(O)cc3)N(CCc3ccccc3)C2=S)cc1 (stereo partly drawn) | 0 | ? | ? | ? | 7.9µM | 0 | 5.8µM | ? | 9.2µM | 0
CCOc1ccc(/C=C/c2cc[n+](C)c3ccccc23)cc1OCC | 0 | - | - | - | 0 | - | - | - | - | -
O=[N+]([O-])c1ccc(NS(=O)(=O)c2ccc(Cl)c(Cl)c2)cc1 | 0 | - | ? | ? | 10µM | - | 10.3µM | 7.31µM | ? | 0
O=C(CCS(=O)(=O)c1ccccc1)Nc1nc2ccc(F)cc2s1 | 0 | 0 | 0 | 0 | 3.5µM | 0 | 1.2µM | 0 | 10µM | 0
